Compounds with a hit are over-represented: about 3.5% of the library has one in this group of screens.
Anthrax LF prot – Bacillus anthracis LF protease inhibitors, primary screen, biochemical, multiplex microsphere, MLPCN library | Lethal factor (Bacillus anthracis), P15917 | multiplex microsphere protease cleavage assay | inhibition, % at 10 µM | hit rate 0.12% among 360,000 | AID 588501, 2011; also: plate controls were buffer without enzyme for full effect and enzyme alone for no effect
BoNT A protease – BoNT/A light chain protease inhibitors, primary screen, biochemical, flow cytometry, MLPCN library; Botulinum neurotoxin type A light chain protease (Clostridium botulinum A str. ATCC 3502); multiplex microsphere protease substrate cleavage; inhibition, % at 10 µM; hit rate 0.17% among 360,000; AID 588499, 2011; also: plate controls were buffer without enzyme for full effect and enzyme alone for no effect
Bead autofluor – counter-screen for toxin protease inhibitors: compound fluorescence; compound autofluorescence counterscreen, microsphere flow cytometry; stronger effect = higher value; fluorescence intensity (test concentration not listed); hit rate 3.1% among 360,000; AID 624483; in the data active = fluorescence intensity above about 16000; inconclusive = no clear call, values can overlap the other calls
BoNT F protease – BoNT/F light chain protease inhibitors, primary screen, biochemical, flow cytometry, MLPCN library | Multiplex microsphere protease cleavage assay | inhibition, % at 10 µM | hit rate 0.22% among 360,000 | Botulinum neurotoxin type F light chain protease (Clostridium botulinum); in the data active = inhibition above about 35%, passing the limit was not always enough; inconclusive = no clear call, values can overlap the other calls; also: plate controls were buffer without enzyme for full effect and enzyme alone for no effect
BH1578 lux ind – inducers of Vibrio cholerae quorum light production without autoinducers, primary screen, BH1578 luxS cqsA deficient, single point; activation, % at 18.7 µM; hit rate 0.16% among 350,000; AID 588436, 2011; V. cholerae BH1578 lux reporter, luminescence, 6 h; in the data active = activation mostly above about 9.7%, no sharp cut-off; inconclusive = no clear call, values can overlap the other calls; inactive = mostly below about 3.7%
An asterisk follows results filed as active; i = inactive; u = inconclusive; + = active, no number. Rule as the data show it, unless noted: active = inhibition above about 30%; inconclusive = no clear call, values can overlap the other calls; inactive = below that.

SMILES | Anthrax LF prot | BoNT A protease | Bead autofluor | BoNT F protease | BH1578 lux ind
Cc1ccc(NC(=O)C(Cc2ccccc2)NC(=O)c2ccco2)cc1 (stereo unspecified) | -1 | u | 23460* | -1 | i
CCOc1ccccc1NC(=O)Nc1cccc(C(C)=O)c1 | -1 | 0 | 23270* | 0 | i
O=C1c2cc(S(=O)(=O)NCCCO)ccc2-c2ccc(S(=O)(=O)NCCCO)cc21 | -1 | 3 | 21753* | 1 | -2
CCC1CCCCN1CCCCOc1cccc(Cl)c1 (stereo unspecified) | 10 | -1 | 3317 | -2 | -1
COc1cc(SC)ccc1C(=O)NCCOc1ccc(Cl)cc1 | -1 | 0 | 2391 | -1 | 0
O=C(NS(=O)(=O)Oc1cccc(Cl)c1Cl)OC[C@@H]1CCCN2CCCCC12 (stereo partly specified) | 0 | 0 | 2677 | -2 | 0
COc1ccc(CN2CCC(C(=O)N3CCN(c4ccccc4F)CC3)CC2)cc1OC | 5 | 0 | 9424 | -3 | i
CCOc1ccc(NC(=O)CSc2nnc(CNC(=O)c3cccs3)o2)cc1 | -2 | 0 | 4575 | 1 | 0
Cc1ccc(C(=O)COC(=O)CN2C(=O)C3C4CC(C(Br)C4Br)C3C2=O)cc1 (stereo unspecified) | -1 | 0 | 6092 | 6 | 0
Cc1onc(-c2c(F)cccc2Cl)c1C(=O)Nc1cccc2nsnc12 | -1 | 1 | 22508* | 1 | i
Cc1c(C(=O)Nc2ccc(S(=O)(=O)Nc3ncccn3)cc2)oc2ccccc12 | -4 | 3 | 7555 | 5 | i
CC(C)=C(C#N)c1nc2ccccc2s1 | -1 | -2 | 11486 | -14 | i
CCOC(=O)C1C(=O)NC(N2CCCCC2)=NC1c1ccccc1 (stereo unspecified) | -2 | -1 | 22677* | 1 | i
CCC(CC)c1nnc(NC(=O)CSCC(=O)Nc2cc(C)on2)s1 | 1 | -4 | 6940 | -6 | -1
CC(C)(C)c1cc(C(=S)N2CCN(CCO)CC2)cc(C(C)(C)C)c1O | -4 | 1 | 23211* | 0 | i
Cc1cccc(OCc2nnc(SCC(=O)N3CCCC3)n2C)c1 | 0 | 0 | 16407* | 4 | i
CCCCOc1nc(N)nc(-c2ccccc2)n1 | 0 | 0 | 22127* | -3 | -1
CCOC(=O)CSc1nc2ccccc2c(=O)n1CC1COc2ccccc2O1 (stereo unspecified) | -5 | -3 | 22016* | -5 | i
N#CC1=C(N)Oc2n[nH]c(-c3ccccc3)c2C1c1cccnc1 (stereo unspecified) | -1 | 0 | 4132 | -7 | -3
N#Cc1c(N2CCCCC2)nc(N2CCCCC2)c2c1CCN(Cc1ccccc1)C2 | 12 | u | 18858* | -1 | 0
COc1ccc(S(=O)(=O)NC(Cc2cnc[nH]2)C(=O)O)cc1 (stereo unspecified) | -1 | 1 | 2134 | 3 | 4
CC1(C)OC(=O)C(=NNc2ccc(Cl)cc2)C(=O)O1 | -1 | -4 | 22457* | -7 | -6
CN1CCN(C(=O)/C=C/c2c(F)cccc2Cl)CC1 | -2 | -1 | 6322 | -9 | i
O=C(COC(=O)Cc1ccccc1F)Nc1cccc(S(=O)(=O)NC2=NCCCCC2)c1 | -3 | 0 | 4300 | -1 | 0
Cn1ncc2c(=O)[nH]nnc21 | 1 | 0 | 3661 | 4 | -1
SMILES | Anthrax LF prot | BoNT A protease | Bead autofluor | BoNT F protease | BH1578 lux ind
C=CCN(c1ccccc1)S(=O)(=O)c1cccc(C(=O)NCC2CCCO2)c1 (stereo unspecified) | 1 | -1 | 4416 | -14 | 0
N#CC1=C(N)N(c2ccccc2)C2=C(C(=O)CCC2)C1c1ccsc1 (stereo unspecified) | 1 | 0 | 16252* | -3 | i
COc1ccc2nc(NC(=O)CN(c3ccc(C)cc3)S(=O)(=O)c3c(C)nn(C)c3C)sc2c1 | -4 | -4 | 20805* | -6 | i
CC(C)=CC1C(C(=O)NCCc2ccccc2)C1(C)C (stereo unspecified) | 2 | 0 | 3650 | u | 1
COC(=O)c1ccccc1NC(=O)COc1ccccc1 | -5 | -1 | 10312 | -17 | 0
CC(c1cccs1)N(C(=O)Nc1ccccc1)C1CCCCC1 (stereo unspecified) | 0 | 1 | 21824* | 3 | 0
O=C(NCc1cccs1)c1cccnc1C(=O)O | -7 | u | 17016* | -3 | -2
CC(=O)NS(=O)(=O)c1ccc(NC(=O)c2ccc(S(=O)(=O)N3CCCC3)cc2)cc1 | -7 | -1 | 4201 | -11 | i
O=C(O)c1[nH]c2ccccc2c1CC(=O)N1CCOCC1 | 2 | 2 | 19170* | 1 | i
O=C(NC(=S)Nc1ccc(O)cc1)c1ccccc1Cl | -2 | 0 | 3528 | 0 | i
C/C(=N\NC(=O)Cc1ccc(Cl)cc1)c1ccccc1O | 8 | 1 | 3778 | -5 | 0
Cc1ccc(C(O)c2ccc(-n3ccnc3)cc2)cc1 (stereo unspecified) | 15 | -4 | 3494 | 17 | 1
COCc1ccc(C(=O)N2CCCC(C(=O)c3ccc(SC)cc3)C2)s1 (stereo unspecified) | -2 | -2 | u | -10 | i
COc1ccc2c(c1)C=C(C(=O)NCc1ccc(Cl)cc1)CO2 | -1 | 4 | 20111* | 4 | i
CC(C)(C)C(=O)COC(=O)c1cccc(NC(=O)c2ccco2)c1 | -3 | 1 | 23138* | 1 | i
O=S(=O)(c1ccc(-c2csc(-c3cccnc3)n2)cc1)N1CCCCC1 | -4 | 0 | 22447* | -2 | 0
CON(C)C(=O)Nc1ccc(Cl)cc1 | -5 | -2 | 16992* | -4 | i
CC(C(=O)NCC1CCCO1)n1cc([N+](=O)[O-])cn1 (stereo unspecified) | 3 | 1 | 4422 | -2 | -1
CC(=O)Nc1ccc(NC(=O)CSc2ccc([N+](=O)[O-])cn2)cc1 | 5 | -1 | 4840 | -3 | i
O=C(CN1C(=O)c2cccnc2C1=O)c1ccccc1 | 0 | -3 | 20963* | -6 | i
COC(=O)c1c(C(=O)OC)c(-c2ccc(C)cc2)n2c1CCC2 | 0 | -5 | 24446* | -7 | -1
CNC(=O)CSc1nc2ccccc2c(=O)n1C1CCCCC1 | -2 | -1 | 3437 | u | 0
O=C(CCc1nnc(CCCc2ccccc2)o1)NCCCC1CCCC1 | -2 | -1 | 2918 | -14 | 0
CN(C)C(=O)CSc1nnc(-c2ccc(S(=O)(=O)N3CCCC3)cc2)n1C | -2 | 0 | 3290 | -9 | 0
O=C(O)CN1C(=O)/C(=C\c2cc(Br)ccc2OCc2ccc(Cl)cc2)SC1=S | 2 | -5 | 3920 | -24 | 0
CC(C)C(OC(=O)c1nsc(Cl)c1Cl)C(=O)NCC1CCCO1 (stereo unspecified) | -2 | 1 | 4887 | 5 | 0
COc1ccc(C2CC(C(F)(F)F)n3nc(C(N)=O)c(Cl)c3N2)cc1OC (stereo unspecified) | -6 | -2 | 20210* | 1 | -2
CSc1ccccc1NS(=O)(=O)c1ccc2c(c1)OCCO2 | -1 | 0 | 20835* | -1 | 0
